Screening data deposited in PubChem BioAssay by several laboratories.
CYP2C19 inhib: blocks human cytochrome P450 2C19; inhibition, % at 5 µM; 96,000 compounds, 21% hits; P33261; AID 778; CYP2C19 Supersomes, luciferin-H EGE luminescence, 30 min;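 active = CYP2C19 inhibition above a set limit at 5 µM in the primary screen, cut at about 50% in these data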;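 note: plate controls were negative control wells for no effect and 2.5 mM tranylcypromine positive control for full effect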
D1 allo mod: allosteric modulators of human D1 dopamine receptor. P21728. HEK293 D1, CRE-luciferase, dopamine EC30 potentiation; actives deviate in either direction. B-score at 10 µM. 58,000 compounds, 5.9% hits. AID 641;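 active = luminescence count or its row- and column-corrected plate score outside the 99.7% band of the plate's sample wells, on either side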
CYP2C19 activ: increases human CYP2C19 enzyme activity. 96,000 tested, under 10 active. activation factor at 5 µM. recombinant CYP2C19, luciferin-H EGE luminescence; active compounds read high; 0 = fully inhibited enzyme, 1 = untreated enzyme. AID 1025;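 active = activation factor of at least 2 at 5 µM in the primary screen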;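 note: 0 = wells with 2.5 mM tranylcypromine and 1 = vehicle-only wells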
CYP2C9 inh: blocks human cytochrome P450 2C9. P11712. CYP2C9 Supersomes, luciferin-H conversion, luminescence. inhibition, % at 5 µM. 96,000 compounds, 20% hits. AID 777;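 active = blocking of liver enzyme CYP2C9 beyond about 50% at 5 µM, limit read from the data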
Target sequence (P11712 whole entry, looked up): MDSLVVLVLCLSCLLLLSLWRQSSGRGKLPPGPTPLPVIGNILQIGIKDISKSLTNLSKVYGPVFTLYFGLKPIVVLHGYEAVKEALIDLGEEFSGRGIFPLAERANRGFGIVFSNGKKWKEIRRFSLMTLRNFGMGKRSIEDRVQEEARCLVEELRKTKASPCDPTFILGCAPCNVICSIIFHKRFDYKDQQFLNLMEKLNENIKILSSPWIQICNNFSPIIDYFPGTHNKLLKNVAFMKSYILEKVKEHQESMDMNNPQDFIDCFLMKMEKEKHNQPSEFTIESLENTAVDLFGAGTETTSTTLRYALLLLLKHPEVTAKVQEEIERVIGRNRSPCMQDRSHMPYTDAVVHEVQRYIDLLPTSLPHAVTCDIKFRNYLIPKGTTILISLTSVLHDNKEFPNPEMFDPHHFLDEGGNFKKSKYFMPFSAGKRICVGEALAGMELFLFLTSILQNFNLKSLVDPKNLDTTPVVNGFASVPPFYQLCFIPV
hDAT+cocaine: changed human dopamine transporter uptake under cocaine IC80 | 110,000 compounds, 1.3% hits | AID 449768 | Q01959 | LLC-PK1 hDAT cells, [14C]-dopamine uptake with cocaine IC80; actives deviate in either direction | B-score at 10 µM;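 active = Z score or B-score, a plate-position-corrected score, falls beyond the plate's 99.7% confidence bounds, in either direction; inactive = both scores lie inside the 99.7% bounds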;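 note: scored against the spread of the other compound wells on the same plate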
CYP2C9 activ: activators of human CYP2C9; P11712; recombinant CYP2C9, luciferin-H conversion, luminescence; active compounds read high; factor 1 = untreated enzyme, 0 = blocked; activation factor at 5 µM; 96,000 compounds, 1.4% hits;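 active = activation factor of 2 or more for CYP2C9 at a 5 µM dose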;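 note: 0 = sulfaphenazole-blocked wells and 1 = vehicle-only wells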
* = called active by the depositor; / = not tested or not shown. Only some compounds are listed: those with a hit (about 28% of all), similar ones and a draw of the others.

SMILES	CYP2C19 inhib	D1 allo mod	CYP2C19 activ	CYP2C9 inh	hDAT+cocaine	CYP2C9 activ
O=C(Nc1ccccc1)c1cccc(S(=O)(=O)NCc2ccco2)c1	51*	/	0.5	51*	2.5	0.5
Cc1cc(NC(=O)CSc2nccn2-c2ccc(Cl)cc2)no1	81*	0.059	0.2	54*	-0.85	0.5
O=C(Nc1ccccc1)C1CCN(C(=O)c2ccccc2)CC1	23	/	0.8	35	-0.14	0.6
O=C(NC1CCCCC1)c1sc(=S)n2c1[nH]c(=O)c1ccccc12	72*	-2.1	0.3	95*	0.096	0.1
Cc1ccc(S(=O)(=O)N2CCN(S(C)(=O)=O)CC2)cc1	/	/	/	/	-0.65	/
C=CCN(C(=O)CCC(=O)O)C1CC(=O)N(c2ccc(OCCC)cc2)C1=O (stereo not given)	9	/	0.9	5	-0.32	0.9
Cc1ccc(S(=O)(=O)n2cnc3ccccc32)cc1	/	/	/	/	0.027	/
O=C(Nc1nccs1)c1sc2ccccc2c1Cl	28	/	0.7	45	-1.3	0.5
CCCOC(=O)C1=C(C)NC2=C(C(=O)CCC2)C1c1cccc(OC)c1OC (stereo not given)	78*	0.0063	0.2	20	0.69	0.8
O=C(/C=N/O)NCc1ccncc1	-3	1.2	1	11	0.49	0.9
C/C(=C\C(=O)c1cccnc1)Nc1ccc(C(=O)O)cc1	-15	/	1.2	33	0.51	0.7
CCCCOCP(=O)(CC)COCCCC	32	/	0.7	3	-0.77	1
CCN(CC)S(=O)(=O)c1cccc(S(=O)(=O)N2CCCCC2)c1	46	/	0.5	53*	0.031	0.5
COc1ccc(C)cc1-n1nnnc1SCC(=O)N1CCC(C(=O)Nc2nccs2)CC1	33	1.4	0.7	24	1.3	0.8
OCCNc1nc(SCc2ccccc2)nc2sc3c(c12)CCC3	47	/	0.5	68*	/	0.3
CC1=C(C(=O)Nc2ccccc2C)C(c2ccc(C)o2)C2=C(CCCC2=O)N1 (stereo not given)	69*	-0.56	0.3	57*	0.083	0.4
O=C(Nc1c(F)cccc1F)c1cnc(N2CCN(c3ccccn3)CC2)c2ccccc12	36	/	0.6	65*	1.5	0.4
CCOc1cc(/C=C2\C(=O)N(Cc3ccc(C)cc3)C(C)=C2C(=O)OC)ccc1O	40	/	0.6	83*	0.15	0.2
COCCn1c(-c2ccc(OC)cc2)cnc1SCC(=O)Nc1cccc2ccccc12	67*	/	0.3	72*	0.34	0.3
CCCC(=O)Nc1nc(C)c(-c2csc(Nc3ccccc3OC)n2)s1	32	/	0.7	66*	0.35	0.3
COC(=O)Oc1nsnc1N1CCOCC1	4	-0.13	1	45	0.26	0.6
Cc1ccc(C2=NN(S(C)(=O)=O)C(c3cccs3)C2)cc1 (stereo not given)	99*	/	0	44	0.0088	0.6
CC1SCCN1S(=O)(=O)c1ccc2ccccc2c1 (stereo not given)	/	/	/	/	0.15	/
COc1ccccc1N1CCN(C(=O)c2cc(-c3cccc(Cl)c3)on2)CC1	8	0.076	0.9	9	-0.66	0.9
COCCn1c(C)cc(C(=O)CSc2ncn[nH]2)c1C	45	-0.17	0.6	-83	-1.1	1.8
SMILES	CYP2C19 inhib	D1 allo mod	CYP2C19 activ	CYP2C9 inh	hDAT+cocaine	CYP2C9 activ
CCCCOC(=O)n1c(SCC(=O)N(C)C)nc2ccccc21	44	-7.3*	0.6	77*	0.76	0.2
O=C1C[C@@H](c2ccc(O[C@@H]3O[C@H](CO)[C@@H](O)[C@H](O)[C@H]3O)cc2)Oc2cc(O)ccc21	/	/	/	/	0.0037	/
O=C1c2ccccc2C(=O)N1CCCCSc1nnc2ccccn12	22	0.24	0.8	9	2.3	0.9
CCOc1ccccc1NC(=O)CSc1nccn1-c1ccccc1	67*	0.1	0.3	-145	/	2.4*
COc1ccc(C(=O)Nc2cccc(C(C)=O)c2)cc1OC	41	/	0.6	9	1.1	0.9
CC1=C(C(=O)Nc2ccccc2)C2(CCCCC2)C(C#N)=C(SCC(N)=O)N1	47	/	0.5	46	-0.11	0.5
CCC1(COC(NC(=O)c2cccnc2)(C(F)(F)F)C(F)(F)F)COC1	10	-7*	0.9	10	0.62	0.9
Cc1ccc(S(=O)(=O)N2CCSC2c2ccco2)cc1 (stereo not given)	96*	-0.66	0	27	0.0066	0.7
CN(C(=O)c1ccc(S(=O)(=O)NC2CCCC2)cc1)C1CCCCC1	12	-0.93	0.9	13	0.3	0.9
COc1ccc(N(CC(=O)NCc2ccc3c(c2)OCO3)S(=O)(=O)c2c(C)nn(C)c2C)cc1	87*	-0.053	0.1	16	-0.47	0.8
CCOc1ccc(NC(=O)C2CC(=O)N(CC)C(=Nc3ccc4c(c3)OCO4)S2)cc1 (stereo not given)	-12	0.29	1.1	20	-0.59	0.8
O=C(COC(=O)c1ccc(S(=O)(=O)NCc2ccco2)cc1)Nc1ccc(OC(F)F)cc1	29	/	0.7	61*	-0.62	0.4
C=CCCC(=O)Nc1nc(C)c(-c2csc(Nc3cc(OC)ccc3OC)n2)s1	9	/	0.9	52*	-0.61	0.5
CCCN1CCN(C(=O)c2cccc3c2C(=O)N(CCOC)C3)CC1	-12	-0.81	1.1	-16	-0.64	1.2
N#CC1=C(S)N(c2ccccc2)C(c2cccs2)NC1=O (stereo not given)	3	/	1	30	-0.91	0.7
O=C(Nc1cccc(Cl)c1)N1CCN(C/C=C/c2ccccc2)CC1	42	-0.85	0.6	62*	2.2	0.4
COc1ccc(OC)c(C2C(C#N)=C(N)Oc3c2c(C)nn3-c2ccc(C)cc2)c1 (stereo not given)	13	-0.86	0.9	48	-0.2	0.5
CC(C)(C)Nc1ncnc2c1cnn2-c1ccccc1	36	/	0.6	63*	1.1	0.4
Cc1oc(CC(C)C)cc1C(=O)Nc1ccc(C(=O)O)cc1	-1	1.1	1	2	-0.27	1
Cc1ccc2nc(Cc3ccc(N)cc3)[nH]c2c1	82*	/	0.2	10	1.3	0.9
Cc1ccsc1C(=O)NNC(=S)NCC(C)C	91*	/	0.1	28	0.38	0.7
Cc1ccc(COn2c(-c3ccc(Cl)cc3Cl)nc3ncccc32)cc1	83*	/	0.2	34	0.25	0.7
Brc1ccc(-c2nc3ncccn3c2NC2CCCCC2)o1	48	/	0.5	56*	0.38	0.4
CCOC(=O)N1N=C(c2ccc(C)cc2)CC1(O)C(F)(F)F (stereo not given)	59*	/	0.4	48	0.48	0.5
COc1ccccc1CN(CC(=O)NCC1CCCO1)C(=O)CNS(=O)(=O)c1ccc(C)cc1 (stereo not given)	16	-0.091	0.8	25	0.0012	0.7
